SMILES strings stand for the structures. Results filed as inconclusive are left out. A call without a number means that no potency is given here. Activity calls are given as the source filed them. Calls come from the whole dose curve; as a rule, active = well fitted activation curve with a large enough effect in the repeat runs; inconclusive = weak or mixed curves; inactive = no such curve, though single readings can be large or run the other way.
Potency is the fitted concentration of half-maximal effect.

This assay in a line: qHTS assay for small molecules that induce genotoxicity in human embryonic kidney cells expressing luciferase-tagged ATAD5 (AID 651632). Note: nearly all actives have a fitted effect of over 15% in size. The settings on record: HEK293T ATAD5-luciferase induction, 16 h; series mostly up to 83.3 µM. The text has this: U.S. Tox21 Program National Center for Advancing Translational Sciences [NCATS] NIH Chemical Genomics Center [NCGC] U.S. Environmental Protection Agency [EPA] National Institutes of Environmental Health Sciences [NIEHS] National Toxicology Program [NTP] U.S. Food and Drug Administration [FDA] Tox21 Assay Overview: As cancer cells divide rapidly and during every cell division they need to duplicate their genome by DNA replication. The failure to do so results in the cancer cell death. Based on this concept, many chemotherapeutic agents were developed but have limitations such as low efficacy and severe side effects etc. A new cell based assay was developed to find the compounds that effectively block DNA replication either by directly damaging DNA or by inhibiting other cellular mechanisms. Enhanced Level of Genome Instability Gene 1 (ELG1; human ATAD5) protein levels increase in response to various types of DNA damage. Using a luciferase reporter-gene tagged with ATAD5, a cell-based assay [developed by Kyungjae Myung, NHGRI, NIH] was used to measure the induction of ATAD5 in human embryonic kidney cells (HEK293T). So, increase in luciferase activity can be used to identify the compounds that cause genetic stress.
Tox21 Assay Protocol Summary: For genotoxicity screening, 2,000 cells in 5 uL/well were dispensed into white, solid-bottom 1536-well plates using a Multidrop Combi (Thermo Scientific) dispenser. Following transfer of 23 nL compound or DMSO vehicle by a pin tool, the plates were incubated 16 hr at 37C and 5% CO2. 5 ul Amplite (AAT Bioquest, Inc.) was then added to each plate and following 30 min incubation at room temperature, luciferase activity was quantified on a ViewLux CCD-based plate reader.
Take `CCCCCCCCCCCC[n+]1ccc2ccccc2c1`: the Potency entry was “inactive”. With `NC(=O)c1cc[n+](CC2=C(C(=O)O)N3C(=O)[C@@H](NC(=O)C(c4ccccc4)S(=O)(=O)[O-])[C@H]3SC2)cc1` (stereo not given in full) the entry was “inactive”. With `O=C1c2c(O)cccc2[C@H]([C@@H]2O[C@H](CO)[C@@H](O)[C@H](O)[C@H]2O)c2cc(CO)cc(O)c21` the entry was “inactive”; with `CCOc1ccc(NC(=S)Nc2ccc(OCC)cc2)cc1`, “inactive”; with `CO/N=C(\C(=O)N[C@@H]1C(=O)N2C(C(=O)O)=C(C[N+]3(C)CCCC3)CS[C@H]12)c1csc(N)n1`, “inactive”. As for `CC(C)NCC1CCc2cc(CO)c([N+](=O)[O-])cc2N1` (stereo not given), the entry is “inactive”; as for `CC(=O)N[C@@H](C=O)[C@H](O)[C@H](O)[C@@H](O)CO`, “inactive”; as for `SC1CCCCC1`, “inactive”. For `O=C(O)c1ccc(NC2OC[C@@H](O)[C@H](O)[C@H]2O)cc1` (stereo not given in full), the Potency entry was “inactive”. With `O=C(O)COc1ccccc1/C=N/NC(=O)c1ccncc1` the entry was “inactive”; with `CCSCC`, “inactive”; with `CC[C@@H](C)[C@H](N)C(=O)O`, “inactive”. As for `CC(Cc1ccc(O)c(O)c1)C(C)Cc1ccc(O)c(O)c1` (stereo not given), the entry is “inactive”; as for `CCCCCCCCCC(=O)NO`, “inactive”; as for `COc1ccc(/C=C/C(=O)Nc2ccccc2C(=O)O)cc1OC`, 1190 nM (active). `N[C@H](C(=O)O)[C@@H]1CC(Cl)=NO1`: the Potency entry is “inactive”.

In the case of `C/C(=C\C(=O)OCCCCCCCCC(=O)O)C[C@@H]1OC[C@H](C[C@@H]2O[C@H]2[C@@H](C)[C@H](C)O)[C@@H](O)[C@H]1O`, the Potency result was “inactive”.

For `NCCCC(=O)O`, the Potency entry is “inactive”.

In the case of `O=C1CCCCCCCCCCCCCC1`, the Potency result was “inactive”. As for `CCCn1c(=O)[nH]c(=O)c2[nH]cnc21`, the entry is “inactive”; as for `Cc1ccc2nc(-c3ccc(N)cc3)sc2c1S(=O)(=O)O`, 850 nM (active); as for `O=C(O)c1cc(=O)c2c3nc4ccccc4oc-3cc(=O)c2[nH]1`, “inactive”.

As to `Cc1cccc(C)c1NC(=O)C1CCCCN1C` (stereo not given), the Potency result is “inactive”. With `C[C@H](O)CN(C)C` the entry was “inactive”; with `OCCCNc1ccccc1`, “inactive”.

With `O=C(CCCCCCCCc1cccnc1)N1CCC(C=C(c2ccccc2)c2ccccc2)CC1`, the Potency entry is “inactive”. With `c1ccc2c(c1)OCC(CN1CCCCC1)O2` (stereo not given) the entry was “inactive”. With `CCCCCCCCCCCCN1CCCC1=O` the entry was “inactive”; with `CCOC(=O)COc1ccc2c(=O)cc(-c3ccccc3)oc2c1`, “inactive”. On to `O=C(O)c1cc2cc(Cc3cccnc3)ccc2o1`, for which the Potency entry is “inactive”. With `CN(C[C@@H](CC[N+]12CCC(C3CCCCC3)(CC1)CC2)c1ccc(Cl)c(Cl)c1)C(=O)c1cc(C(F)(F)F)cc(C(F)(F)F)c1` the entry was “inactive”; with `Oc1ccc(Cl)c2c1CCC2`, “inactive”; with `O=C(O)C[C@H](O)C[C@H](O)/C=C/c1c(C2CC2)nc2ccccc2c1-c1ccc(F)cc1`, “inactive”. As for `CCC1OC(=O)C[C@@H](O)[C@H](C)[C@@H](O[C@@H]2O[C@H](C)C[C@H](N(C)C)[C@H]2O)[C@@H](CC=O)C[C@@H](C)C(=O)/C=C/[C@]2(C)OC2C1C` (stereo not given in full), the entry is “inactive”; as for `CN=C(N)NCCC[C@H](N)C(=O)O`, “inactive”; as for `COc1c(O)cc2c(c1O)[C@@H]1O[C@H](CO)[C@@H](O)[C@H](O)[C@H]1OC2=O`, “inactive”. With `CCCC(CCC)C(=O)OC1C[C@H]2CC[C@@H](C1)[N+]2(C)C` (stereo not given in full) the entry was “inactive”; with `CCC(NC(C)C)C(O)c1ccc(O)c(O)c1` (stereo not given), “inactive”; with `Cc1cc(-c2ccc(N=Nc3ccc4c(S(=O)(=O)O)cc(S(=O)(=O)O)c(N)c4c3O)c(C)c2)ccc1N=Nc1ccc2c(S(=O)(=O)O)cc(S(=O)(=O)O)c(N)c2c1O`, “inactive”.

Consider `C=C1C(=C/C=C2\CCC[C@]3(C)[C@@H]([C@H](C)CCCC(C)C)CC[C@@H]23)C[C@@H](O)C[C@@H]1O`, for which the Potency result is “inactive”.

The values above are taken from PubChem BioAssay (Tox21).
